Data on 96 compounds can be found in PubChem BioAssay AID2094 (Broad Institute, 2009).

Molecules are shown by their SMILES. In all, about 300,000 compounds went through this assay and about 1,200 (0.4%) were called active. Only a selection was taken, and actives are over-represented in it overall. A number with no mark means an inactive call. Cut-off read from the data, not from the text of the source: active = activity change below about -75% (passing the limit was not always enough); inconclusive = no clear call, values can overlap the other calls.

The assay is described as follows: Vibrio harveyi AI-2 quorum sensing modulators, primary screen, JMH597 strain, luminescence/OD600 ratio (AID 2094).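 Note: luminescence divided by OD600 gain over 9 h not by final OD600 alone.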 As to conditions: Vibrio harveyi JMH597 AI-2 luminescence/OD600 ratio, 9 h; at 7.5 µM; hits give low values; 0 = neutral-control median; strain lacks LuxN and CqsS sensors.
Take `Cc1nn(CC(=O)Nc2ccc(F)cc2)c(=O)c2ccccc12`: the activity change was -95.2% (active).
To `CCCCCc1ccc(-c2ccc(OCC)cc2)nc1` belongs -0.256%; to `CC(=O)Oc1ccc2c(=O)oc(-c3ccc([N+](=O)[O-])cc3)nc2c1`, 9.78%; to `CCOC(=O)c1sc(NC(=O)c2sc(C)nc2C)nc1C`, 1.24%.
The result for `Cc1cc(S(=O)(=O)N2CCOCC2)ccc1OCC(=O)N1CCOCC1` reads 18.8%.
To `CCCc1cc(=O)oc2c(C)c(OC(C)C(=O)NCC(O)c3ccccc3)ccc12` (stereo unspecified) belongs 23.7%.
With `CC(=O)c1cccc(OCc2cc(C(=O)NC(C)Cc3cccnc3)no2)c1` (stereo unspecified), the activity change was -85.8% (active).
To `O=C(CSc1ncn[nH]1)N/N=C/c1ccc(F)cc1` belongs -5.64%; to `OC(CN=c1sc2ccccc2n1CC(O)COc1ccccc1)COc1ccccc1` (stereo unspecified), 4.84%.
To `O=C(NNC(=S)Nc1ccc(F)cc1)[C@H]1C[C@@H]1c1ccccc1` belongs -11.8%.
The result for `Cc1ccccc1NC(=O)CCOc1ccccc1` reads -83.3% (active); that for `O=C(O)c1ccc(S(=O)(=O)N2CCC(Cc3ccccc3)CC2)cc1`, 38.4%; that for `COc1ccc2ccccc2c1/C=N/NC(=O)c1cc(C)[nH]n1`, 11.2%.
With `Cc1ccc(N2CCN(S(=O)(=O)N(C)C)CC2)cc1Cl`, the activity change was 10.7%.
The result for `CCC(C)N(C(=O)COC(=O)C1C(C(=O)OC)=C(C)NC(C)=C1C(=O)OC)C1CCS(=O)(=O)C1` (stereo unspecified) reads 18.1%; that for `CC(C)(C)c1cc(C(=O)N/N=C/c2ccc([N+](=O)[O-])s2)n[nH]1`, 16.7%.
To `CN(C)S(=O)(=O)c1ccc(Oc2ccc(S(=O)(=O)N(C)C)cc2)cc1` belongs -86.2% (active).
The result for `CCN(CC(=O)Nc1cccc(S(=O)(=O)N2CCCCC2)c1)Cc1ccccc1` reads 24.8%; that for `COc1ccc(NC(=O)CSCc2ccc([N+](=O)[O-])cc2)cc1OC`, 3.16%; that for `O=C(NCc1cccs1)C1CCN(S(=O)(=O)c2ccc(Cl)cc2)CC1`, 14.4%.
As for `CC1=CC=CC2=N/C(=N\S(=O)(=O)c3ccc(F)cc3F)c3ccccc3CN12`, the activity change is 21.6%.
To `O=C(COC(=O)C1CCCCC1)Nc1ccc([N+](=O)[O-])cc1` belongs -83.6% (active); to `O=C1/C(=C/c2ccc3c(c2)OCO3)Oc2cc(OCC(=O)N3CC(O)C[C@H]3C(=O)O)ccc21` (stereo partly specified), 29%; to `Cc1ccc(C2CC2C(=O)NN)cc1` (stereo unspecified), 19.8%.
To `O=C(c1cc(-c2cccc(O)c2)on1)N1CCc2ccccc2C1` belongs -84.1% (active); to `O=C1CCCc2nn(-c3ccccc3)nc21`, 8.67%.
To `O=S(=O)(Nc1ccccn1)c1cccc(S(=O)(=O)c2ccc(Cl)cc2)c1` belongs 3.88%.
As to `Cc1ccccc1C(=O)Nc1ccc(N2CCCCCC2)cc1`, the activity change is -80.7% (active).
The result for `CC(=O)c1nn(-c2ccc(C)cc2)cc1C(=O)c1cccc(Br)c1` reads 14.3%.
The result for `COc1ccc(C)cc1N(CC(=O)NC(C)c1ccccc1)S(C)(=O)=O` (stereo unspecified) reads 17.3%; that for `O=C(Cn1nc(C(=O)O)c2ccccc2c1=O)Nc1ccc(F)cc1`, 18.2%.
To `O=C(/C=C\c1cn(-c2ccccc2)nc1-c1cccs1)N1CCOCC1` belongs 28.5%; to `COc1ccccc1C(=O)N1C(CC(=O)Nc2ccccc2C)C(=O)NC2CCCCC21` (stereo unspecified), 6.5%; to `Cc1ccc(NS(=O)(=O)c2ccc3c(c2)NC(=O)CO3)cc1`, -85.9% (active).
Regarding `COc1ccc(C(=O)NCc2nnc(SCC(=O)NC3=NCCS3)n2C)cc1`, the activity change is -5.32%.
To `Cc1csc(=O)n1CC(=O)OCC(=O)N(CC(C)C)c1c(N)n(Cc2ccccc2)c(=O)[nH]c1=O` belongs 6.79%.
To `O=C(O)c1c(NC(=O)N2CCCC2)sc2c1CCCC2` belongs 6.56%; to `COC(=O)c1ccc(NC(=O)CSc2nnc(C3CC3)n2C)cc1`, 40.9%; to `O=C(/C=C/c1ccc2c(c1)OCCO2)c1ccc(O)cc1`, -84.5% (active).
The result for `Cc1nc(CN2CCN(C(=O)CCc3nnc(Cc4c[nH]c5ccccc45)o3)CC2)cs1` reads 18%; that for `O=C(c1cc(COc2cccc(C(F)(F)F)c2)on1)N1CCSCC1`, -30.7%; that for `CCCCCc1ccc(-c2cn(Cc3ccc4ccccc4c3)nn2)cc1`, 6.86%.
Consider `Oc1ccc(-c2cccc(-c3ccc(O)cc3)c2)cc1`, for which the activity change is -10.9%.
With `COc1ccc(NC(=O)[C@H](NC(=O)[C@@H]2Cc3ccccc3CN2)c2ccccc2)cc1`, the activity change is 13.8%.
The result for `COc1ccc(S(=O)(=O)NC(C)C(=O)Nc2cccc([N+](=O)[O-])c2)cc1` (stereo unspecified) reads 16.9%; that for `Cc1cc(CN(C)C(=O)c2cc(COc3ccc(C)c(C)c3)on2)n[nH]1`, -90.7% (active); that for `Cc1cc(C)n(CCNCc2c(C(=O)N3C[C@@H](C)O[C@@H](C)C3)nc3ccc(Cl)cn23)n1`, 11%.
To `Cc1c(NC(=O)C(C)OC(=O)c2c3c(nc4ccccc24)CCC(C)C3)c(=O)n(-c2ccccc2)n1C` (stereo unspecified) belongs 5.39%; to `CC(=O)Nc1ccc(NS(=O)(=O)c2ccc3c(c2)NC(=O)CC(=O)N3)cc1`, 6.21%.
To `COC(=O)c1ccc(SCc2ccccc2)nc1` belongs -80.3% (active); to `CCOC(=O)c1cn(Cc2cccc(C)c2)nn1`, 13.8%; to `O=S(=O)(Nc1ccccn1)c1ccc(Oc2ccccc2)cc1`, 21.1%.
Turning to `O=C1COc2ccc(S(=O)(=O)Nc3ccc(OC(F)(F)F)cc3)cc2N1`, the activity change was -94.2% (active).
To `CSc1nsc(NC(=O)Nc2ccccc2)n1` belongs 37.1%; to `Cc1ccc(C(=O)NNC(=O)c2ccncc2)cc1S(=O)(=O)N1CCCCC1`, 18%; to `Nc1c(C(=O)Nc2ccc3c(c2)OCCO3)nnn1Cc1ccccc1`, 9.93%.
The result for `O=C(COc1ncnc2ccccc12)NC(=O)NCc1ccccc1` reads -86.9% (active); that for `CCCc1ccc(OCC(=O)NNC(=S)NC(=O)c2ccco2)cc1`, -5.63%.
`Cc1ccc(CCCOC(=O)C[N+]2(C)CCCCC2)cc1`: the activity change was 20.1%.
To `CCNc1nc(NC(C)C)nc(OCCOC(=O)c2ccccc2)n1` belongs 23.7%; to `CCc1nnc(NS(=O)(=O)c2ccc(NC(=O)c3cccc(OC(F)(F)C(F)F)c3)cc2)s1`, 24.2%; to `CC(C)(C)OC(=O)CNC(=O)c1[nH]cnc1C(=O)N[C@@H](Cc1ccccc1)C(=O)OCc1ccccc1`, 20.9%.
To `COC(=O)C1CCN(C(=O)c2ccc3oc(Cc4ccc(Cl)cc4)nc3c2)CC1` belongs -86% (active).
The result for `COc1ccccc1NC(=O)COC(=O)Cc1ccc(S(=O)(=O)N2CCCCC2)s1` reads 2.99%.
Consider `COc1ccc(CN(C)C(=O)c2cc(-c3ccc(C)cc3C)nc3ccccc23)c(OC)c1OC`, for which the activity change is 10.3%.
The result for `O=C(NC1CCCCC1)c1ccc(-c2ccc(Cl)cc2)o1` reads 2.19%.
The result for `CN(C)c1ccc(/C=C/C(=O)c2ccc(C(C)(C)C)cc2)cc1[N+](=O)[O-]` reads 19.9%; that for `COc1cccc(NC(=O)c2ccc(S(=O)(=O)N(C)C)cc2)c1`, 14.9%; that for `O=S(=O)(Nc1cccc(Oc2ccc(Cl)cc2)n1)c1ccc(F)cc1`, -97.1% (active).
To `C=C(C)c1cccc(C(C)(C)NC(=O)NC2CCCC2)c1` belongs 1.39%; to `CN(C)c1ccc(/C=C/C(=O)c2ccc(O)cc2)cc1[N+](=O)[O-]`, -93% (active); to `CCCOCC(O)CC(CC)C(=O)NNC(=S)Nc1ccccc1` (stereo unspecified), 0.623%.
Take `Cc1ccc(NS(=O)(=O)c2cc3c(cc2C)NC(=O)CO3)cc1`: the activity change is 20.3%.
The result for `CCCc1ccc(OCCNC(=O)c2ccccc2Br)cc1` reads 28.5%; that for `COc1cccc(C(=O)NC(=O)Nc2nc(C)cc(C(F)(F)F)n2)c1`, 11%; that for `Cc1cccc(-c2noc(-c3ccc(F)cc3)n2)c1`, 2.4%.
The result for `COC(=O)/C=C\C(=O)Nc1cccc([N+](=O)[O-])c1` reads -88.2% (active).
The result for `CC(=O)N(CC(O)CO)c1c(I)c(C(=O)NCC(O)CO)c(I)c(C(=O)NCC(O)CO)c1I` (stereo unspecified) reads 14.8%.
On to `O=c1[nH]c(NCCO)nnc1Cc1ccc(Cl)cc1`, for which the activity change is -1.67%.
The result for `O=S1(=O)N=C(N(CCO)/N=C/c2ccccc2F)c2ccccc21` reads 15.9%; that for `O=C(CC1SCCNC1=O)Nc1ccc(Cl)c(Cl)c1` (stereo unspecified), -87.7% (active); that for `Cc1ccsc1C(=O)OCC(=O)c1cc(C)n(CC2CCCO2)c1C` (stereo unspecified), 22.3%.
The result for `Cc1ccccc1OCC(=O)Nc1ccc2c(c1)ncn2C` reads 27.2%.
As for `CCCCCc1ccc(-c2ccc(C(=O)O)cc2)nc1`, the activity change is -76% (active).
For `CC(C)C(C)NC(=O)COc1ncnc2ccccc12` (stereo unspecified), the activity change is 19.9%.
The result for `CCN(CC)c1ccc(S(=O)(=O)N2CCCCC2)cc1NC(=O)C1=COCCO1` reads 0.314%; that for `CCOc1ccc(S(=O)(=O)Nc2ccncc2)c(C)c1C`, 21.3%; that for `CCCC1NC(=O)NC(C)=C1C(=O)OCC` (stereo unspecified), 2.55%.
For the compound `COc1ccc(C(=O)NC(=S)NNC(=O)c2c(-c3ccccc3)noc2C)cc1`, the activity change was 26.1%.
The result for `O=c1c2ccccc2c(-c2ccc(Br)cc2)nn1Cc1ccccc1` reads 41.9%; that for `Cc1ccc(Oc2cnn(-c3ccccc3)c(=O)c2Br)cc1`, -95.8% (active); that for `O=C(O)/C=C/c1ccc2c(c1)OCCO2`, 6.59%.
The result for `O=C(COc1cccc2c1CCNC2=O)NC1CCCCC1` reads 2.05%; that for `Cc1cc(C(=O)OCC(=O)Nc2ccc(F)c(F)c2)c(C)o1`, -93.5% (active); that for `CC(=O)c1ccc2c(c1)OCCOCCOc1ccc(C(C)=O)cc1OCCOCCO2`, 17.9%.
Regarding `CN(C)S(=O)(=O)N1CCC(Oc2cccc(C(=O)NCCCC3CCCC3)c2)CC1`, the activity change was 1.44%.
